Reference: PubChem BioAssay AID485317 (Broad Institute, 2010)
The whole screen tested about 290,000 compounds, of which about 11,000 (3.8%) were called active.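 Rule for the calls: active = mean replicate inhibition above about 79%, with every replicate also reaching it (limit read from the data); inconclusive = only one of the two criteria met; inactive = mean below limit and not every replicate reaching it.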 The sample as a whole holds a higher share of actives than the screen did.

target: FAD-linked sulfhydryl oxidase ALR (Homo sapiens) (UniProt P55789); test: inhibitors of human ALR sulfhydryl oxidase, primary screen, biochemical, H2O2 detection, HRP-luminol luminescence, single point (AID 485317); conditions: purified ALR, DTT oxidation, active compounds read high, concentration not given here
Sequence (P55789 whole entry, looked up): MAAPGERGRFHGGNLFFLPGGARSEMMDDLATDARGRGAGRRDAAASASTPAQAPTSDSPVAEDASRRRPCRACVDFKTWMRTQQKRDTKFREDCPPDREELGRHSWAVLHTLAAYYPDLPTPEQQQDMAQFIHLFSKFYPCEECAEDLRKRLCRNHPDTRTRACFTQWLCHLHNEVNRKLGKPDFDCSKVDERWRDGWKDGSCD

Row | SMILES | inhibition
1 | Cc1cc(=O)[nH]c(SCC(=O)Nc2ccc(Br)cc2)n1 | -7.33% (inactive)
2 | CC1(C)CC(=O)C=C(Nc2ccccc2)C1 | 3.81% (inactive)
3 | CCCC(=O)Nc1ncnc2c1ncn2[C@@H]1O[C@@H]2OP(=O)(O)OC[C@H]2[C@H]1OC(=O)CCC | -3.4% (inactive)
4 | CC1=CC(C)(C)Nc2ccc(OC(=O)CN3C(=O)C4CCCCC4C3=O)cc21 (stereo not given) | 85.4% (active)
5 | COc1cc(Cl)c(C)cc1NC(=O)CSc1nnc(CN2CCCC2)o1 | -7.65% (inactive)
6 | CCN(CC(=O)Nc1c(F)cccc1F)C(=O)c1ccc(Sc2nncn2C)c([N+](=O)[O-])c1 | -9.3% (inactive)
7 | CCN(CC(=O)Nc1c(F)cccc1F)C(=O)C1CCC1 | -1.96% (inactive)
8 | O=C(OCCOCn1cc(Br)c(=O)[nH]c1=O)c1ccccc1 | 18.4% (inactive)
9 | O=C(/C=C/c1ccc([N+](=O)[O-])cc1)NCCSCc1ccco1 | 98.4% (active)
10 | COC(=O)c1cccc(C(=O)N2CCC(CCC(=O)NCc3ccc(F)cc3)CC2)c1 | -3.28% (inactive)
11 | COc1ccc(-c2cc(=O)c3c(O)cc(O[C@@H]4O[C@H](CO[C@@H]5O[C@@H](C)[C@H](O)[C@@H](O)[C@H]5O)[C@@H](O)[C@H](O)[C@H]4O)cc3o2)cc1O | 2.46% (inactive)
12 | CCOc1cc(/C=C2\SC(N3CCCC(C)C3)=NC2=O)ccc1O (stereo not given) | 98% (active)
13 | C/C(=N\NC(=O)c1cccc(N2CCCC2=O)c1)c1ccc(N)cc1 | 99.1% (active)
14 | COc1ccc(Nc2cc(Cl)ccc2C(=O)O)cn1 | 98.7% (active)
15 | CCn1c(CN2C(=O)CSc3ccccc32)n[nH]c1=S | 91.7% (active)
16 | C=CCSc1nc2c(c(=O)[nH]c(=O)n2C)n1Cc1ccccc1 | -5.44% (inactive)
17 | CCN(CC)S(=O)(=O)c1ccc2[nH]c(=O)cc(C(=O)N(C)C3CCS(=O)(=O)C3)c2c1 (stereo not given) | -1.56% (inactive)
18 | O=C(/C=C/c1ccccc1[N+](=O)[O-])NCC1CCCO1 (stereo not given) | -4.47% (inactive)
19 | CC(OC(=O)c1ccccc1NCCO)C(=O)Nc1ccnn1C(C)C (stereo not given) | -3.31% (inactive)
20 | COc1ccc(-c2c3c(=O)n(C)c(=O)n(C)c3cn2-c2cccc(OC)c2)cc1 | -5.98% (inactive)
21 | CC(=O)N/C(=C\c1ccccc1)C(=O)OC(C)C(=O)N(C)c1ccccc1 (stereo not given) | 0.887% (inactive)
22 | NCCN1CCN2C(=O)CN(C(=O)c3ccccc3)CC12 (stereo not given) | 1.22% (inactive)
23 | CCCn1c(C2CCCN2c2nc(-c3ccc(OC)cc3)cs2)nc2ccccc21 (stereo not given) | -0.584% (inactive)

Row | SMILES | inhibition
24 | O=C(O)Cc1ccc(NC(=O)Nc2cccc3ccccc23)cc1 | -53.7% (inactive)
25 | CC1CCCCC1NC(=O)Cn1c(=O)cnc2ccccc21 (stereo not given) | -5.91% (inactive)
26 | Cc1ccsc1C(=O)N[C@@H](C)c1nnc2ccccn12 | -3.18% (inactive)
27 | CCN(CC)C(=O)C(=O)Nc1cccc(Br)c1 | 3.75% (inactive)
28 | COc1ccc(NC(=O)Nc2ccc3c(c2)C(=O)N([C@H](C)CO)C[C@H](C)[C@@H](CN(C)C(=O)Nc2ccc4c(c2)OCO4)O3)cc1 | -7.46% (inactive)
29 | O=C(CSc1nc2[nH]c(=O)[nH]c(=O)c2s1)Nc1cccc(F)c1 | 98.7% (active)
30 | O=C(O)c1ccccc1C(=O)NC1=NN(c2ccccc2)CC1 | 98.4% (active)
31 | CCCCNC(=O)CCn1c(=S)[nH]c2cc3c(cc2c1=O)OCO3 | 5.42% (inactive)
32 | O=C(Nc1ccc(NC(=O)c2ccc3c(c2)OCO3)cc1)c1cccc(Cl)c1 | 4% (inactive)
33 | Cc1ccc(C)c(S(=O)(=O)N2CCN(c3ncnc4sccc34)CC2)c1 | -13.7% (inactive)
34 | O=C1CSC(c2cccc(F)c2)N1c1ccc(O)cc1 (stereo not given) | -57.5% (inactive)
35 | COc1cccc(C2SCC(=O)N2c2cccc(C)c2)c1OC (stereo not given) | -42.2% (inactive)
36 | COc1cccc(/C=C/C(=O)OCC(=O)N2CCN(c3ccccc3)CC2)c1 | 27.8% (inactive)
37 | Cc1ccc(Br)c(NS(=O)(=O)c2cccc(C(=O)N3CCNC(=O)C3)c2)c1 | -0.146% (inactive)
38 | Cn1nc(-c2ccc(Cl)cc2)c2cc(C(=O)NCc3ccco3)sc21 | 86.8% (active)
39 | Cc1cc(=O)[nH]c(N/N=C/c2c(C)nn(-c3ccccc3Cl)c2Cl)n1 | 24.5% (inactive)
40 | COc1cccc(-c2nn(-c3ccccc3)cc2/C=C(\C#N)C(=O)NCCCn2ccnc2)c1 | -6.12% (inactive)
41 | Cc1cc(NC(=O)OC(C)C)ccc1-c1ccc(NC(=O)OC(C)C)cc1C | 91.5% (active)
42 | CCCCCC(=O)N1CCN(S(=O)(=O)c2ccc3c(c2)OCCCO3)CC1 | 1.7% (inactive)
43 | Cc1ccc(NC(=O)c2cccc(S(=O)(=O)N3CCCc4ccccc43)c2)nc1 | -1.14% (inactive)
44 | O=C(CN1CCN(c2ccc(O)cc2)CC1)Nc1cc(S(=O)(=O)N2CCOCC2)ccc1Cl | 94.9% (active)
45 | O=C1CN(C(=O)COc2c(Cl)cccc2Cl)c2ccccc2N1 | -8.36% (inactive)
46 | Cc1ccc(-c2c3c(=O)n(C)c(=O)n(C)c3cn2-n2cnnc2)cc1 | 97.2% (active)

Row | SMILES | inhibition
47 | CCOc1cc(/C=N/NC(=O)CN2CCCCC2)ccc1O | 98.9% (active)
48 | O=C(Nc1nsc(-c2ccccc2)n1)c1ccncc1 | 1.28% (inactive)
49 | O=C(c1cc(-c2ccc(Cl)cc2)on1)N1CCN(c2ccccc2)CC1 | 4.35% (inactive)
50 | Cc1cc(Nc2ccccc2)n(C(=O)c2ccc(N)cc2)n1 | 28.5% (inactive)
51 | C=CC[C@@H](CC(=O)NCCO)C(=O)N[C@H](C)COC(=O)[C@@H](CC=C)CC(=O)OC(C)(C)C | 4.16% (inactive)
52 | CCOc1ccc(NC(=O)CN(C)C(=O)COc2cccc(CC)c2)cc1OCC | -14.9% (inactive)
53 | O=C(NCCSc1ncc(-c2ccccc2)[nH]1)c1ccco1 | 4.62% (inactive)
54 | Cc1cc2nnc(SCC(=O)N3CCN(c4ccccc4)CC3)n2c(N)n1 | 98% (active)
55 | CCn1c(SC(C)C(=O)Nc2ccc(N3CCOCC3)cc2)nnc1-c1ccco1 (stereo not given) | 46.7% (inactive)
56 | CC1(C)CC(=O)c2ccc(O)cc2O1 | 0.168% (inactive)
57 | Cn1c(SCC(=O)N2CCCCC2)nc2c(c1=O)SCC2 | -0.76% (inactive)
58 | O=C(N/N=C/c1c[nH]c2ccccc12)c1ccccc1O | 41.8% (inactive)
59 | CCc1nnc(NC(=O)c2cc(S(=O)(=O)N3CCCCC3)ccc2C)s1 | -5.04% (inactive)
60 | C[C@H](CO)N1C[C@H](C)[C@H](CN(C)C(=O)Nc2ccc(C(F)(F)F)cc2)Oc2c(NC(=O)c3ccncc3)cccc2C1=O | -1.8% (inactive)
61 | O=C(CCc1ccc(S(=O)(=O)N2CCOCC2)cc1)OCC(=O)c1ccc(Br)cc1 | 3.41% (inactive)
62 | COC(=O)c1ccc(-c2c(-c3ccccc3)ncc3cc(OC)c(OC)cc23)cc1 | 1.43% (inactive)
63 | CCOC(=O)N1CCN(CC(=O)Nc2cc(C)nn2-c2nc3ccccc3s2)CC1 | 7.49% (inactive)
64 | NS(=O)(=O)c1ccc(N=Nc2c(O)[nH]c3ccc(Br)cc23)cc1 | -3.47% (inactive)
65 | Cn1c(-c2sccc2OCc2cccc(C(F)(F)F)c2)n[nH]c1=S | 1.68% (inactive)
66 | Oc1ccc(/C=N/Nc2nc(-c3ccccc3F)nc3ccccc23)c(O)c1 | 6.31% (inactive)
67 | Cc1cc(C)c(NC(=O)CSc2nc3ccncc3[nH]2)c(C)c1 | 0.095% (inactive)
68 | O=C1C=C(c2ccccc2)CCC1 | 0.158% (inactive)
69 | Cn1sc(NC(=O)c2ccccc2)nc1=O | 88.6% (active)

Row | SMILES | inhibition
70 | C[C@H](NS(=O)(=O)c1ccc(Cl)cc1)C(=O)OCC(=O)N1CCOCC1 | -3.05% (inactive)
71 | Cc1ccc(Cn2ccc(NC(=O)C3C4CCC(C4)C3C(=O)O)n2)cc1 (stereo not given) | 1.86% (inactive)
72 | Cc1ccc(CS(=O)Cc2ccc(C(=O)N3CCOCC3)o2)cc1 (stereo not given) | -2.5% (inactive)
73 | COc1ccc(NC(=O)CSc2nnc(Cc3ccccc3)c(=O)n2N)cc1 | 98.6% (active)
74 | COc1ccc(C(=O)c2c3ccc([N+](=O)[O-])cc3[n+]([O-])n2CCCN)cc1 | -50.8% (inactive)
75 | O=C(COC(=O)c1cccc(Cl)c1)NC(=O)NCc1ccccc1 | -1.07% (inactive)
76 | COC(C/C=C/C(=O)[C@@H](C)OCc1ccccc1)OC | 55.7% (inactive)
77 | COc1ccc(CC(=O)NC(C)CCc2ccccc2)cc1 (stereo not given) | -14.5% (inactive)
78 | O=C(c1ccco1)N1CCN(c2cccc(Cl)c2)CC1 | 12.7% (inactive)
79 | Cc1cc(Nc2ccc(Br)cc2)nc2ccccc12 | -3.49% (inactive)
80 | CCOc1ncccc1C(=O)OCC(=O)N1c2ccccc2CC1C (stereo not given) | 2.2% (inactive)
81 | Cc1ccc(COC(=O)CN2C(=O)NC3(CCCC3)C2=O)cc1 | -0.909% (inactive)
82 | Cc1cccc(NC(=O)CSc2nc3c(c(=O)[nH]2)CCCC3)c1C | -5.33% (inactive)
83 | O=C(CSc1nnc(-c2cccs2)n1Cc1ccco1)c1ccc2c(c1)OCO2 | 0.1% (inactive)
84 | CCOC(=O)c1cc(Sc2ccccc2N)cc(C(=O)OCC)n1 | -11.9% (inactive)
85 | COc1ccc(NC(=O)CCC(=O)N2CCN(S(=O)(=O)c3ccc(C)cc3)CC2)c(OC)c1 | -6.29% (inactive)
86 | N#CCN(C(=O)COC(=O)C1CC2CCCC(C1)C2=O)c1ccccc1 (stereo not given) | -1.07% (inactive)
87 | O=C(C[n+]1ccccc1)N/N=C/c1ccc(O)cc1 | 98.9% (active)
88 | O=C(c1cnccn1)N1CCN(S(=O)(=O)c2cccc(Cl)c2)CC1 | -2.25% (inactive)
89 | CN(C(=O)CSc1cccc[n+]1[O-])C1CCCCC1 | -8.28% (inactive)
90 | CC(OC(=O)CCC(=O)c1ccccc1)C(=O)Nc1ccc(F)cc1 (stereo not given) | -4.58% (inactive)
